Values joined by “and” are separate entries in the source; they are usually repeats but may differ in a detail not shown here. Equal values may be shown once. Compounds without any hit were thinned out: in the full panel of roughly 83,000, 20% have a hit.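 Percent growth is the endpoint: 0 to 100 indicates growth inhibition (40 means 60% inhibition), 0 means no net growth, and negative values indicate cell death.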 Active and inactive are the calls of the source.
test system: SNB-75 CNS; assay: NCI-60 one-dose screen, 48 h (100 = growth as untreated, 0 = no growth, -100 = all killed); conditions: 10 µM
Protocol: Growth inhibition of the SNB-75 human tumor cell line is measured as a screen for anti-cancer activity. Cells are grown in 96 well plates and exposed to the test compound for 48 hours. Compounds are tested at a single concentration, which is 10^-5 M for most compounds. The reported endpoint is percent growth (GI% or GIPRCNT), where numbers from 0 - 100% represent growth inhibition, and numbers from -100% - 0 represent cell death. For example, a value of 40 represents 60% growth inhibition. A value of 0 means no net growth occurred over the course of the experiment. A value of -40 indicates 40% of cells at the beginning of the experiment died by the end of the experiment. A value of -100 means all cells are dead at the end of the experiment.
NCI-60 Human Tumor Cell Lines Screen was performed using the standard one-dose NCI protocol, which is described in more detail at https://dtp.cancer.gov/discovery_development/nci-60/default.htm.
Compounds with GIPRCNT values below 10 were considered active. Activity score was based on GIPRCNT using the following formula: […]
Score is 0 for GIPRCNT values of 100 or above, 50 for GIPRCNT values of 0, and 100 for GIPRCNT values of -100.

Structure (SMILES)	growth
COc1ccc(-c2cscc2N)cc1	88.8% (inactive)
O=C(O)c1c(Cl)c(Cl)c(Cl)c(Cl)c1-c1c2cc(I)c(=O)c(I)c-2oc2c(I)c(O)c(I)cc12	108% (inactive) and 91.1% (inactive) and 49.5% (inactive)
O=C(Nc1cccc(Br)c1)Oc1cccc2cccnc12	83.4% (inactive)

same assay, conditions: 10 µM unless noted

Structure (SMILES)	growth
C/C=C1\SC(=S)NC1=O	88.5% (inactive)
O=C1NC(=O)/C(=C/C=C/c2ccccc2)S1	59.7% (inactive)
O=C(CC1(O)C(=O)Nc2c(Cl)ccc(Cl)c21)c1ccc(Cl)cc1Cl (stereo not given)	70.1% (inactive)
CC1=CC(O)C2CC1C2(C)C (stereo not given)	84.6% (inactive) and 95.3% (inactive)
CCCCCCCCCCCCCCCC[N+](C)(CCO)Cc1cnc[nH]1 (stereo not given)	-86.6% (active)
O=C1c2ccccc2C(=O)N1c1ccccc1	89.2% (inactive)
O=C1c2ccccc2C(=O)c2sc(Nc3cccc(Cl)c3)nc21	-85.2% (active)
NC(N)=N/N=C/c1ccc([N+](=O)[O-])o1	106% (inactive)
Cn1c2ccccc2c2nnc(N/N=C/c3ccccn3)nc21	31% (inactive)
Oc1c(Cl)cc(Cl)c2cccnc12	82.6% (inactive) and 46.2% (inactive)
COc1ccc(N=N/N=c2\sc3cc(OC)ccc3n2C)cc1	101% (inactive)
CC(=O)C(=Cc1ccc(C=C(C(C)=O)C(C)=O)cc1)C(C)=O	73.1% (inactive)
COc1ccc2nc3cc(Cl)ccc3c(NCCNc3c4ccc(Cl)cc4nc4ccc(OC)cc34)c2c1	-86.8% (active)
COc1ccccc1OC(=O)Oc1ccccc1OC	97.8% (inactive) and 90.8% (inactive)
CN(C)c1ccc(/C=N/N=C(\C#N)[S][Sn]([Cl])([c]2ccccc2)[c]2ccccc2)cc1	8.38% (active)
N#CSCC(=O)c1ccc(Cl)cc1	33% (inactive)
CCC1OC(OC)C=CC1=O (stereo not given)	95% (inactive)

Structure (SMILES)	growth
N#CSCc1ccc(Cl)c(CSC#N)c1	25.4% (inactive)
Nc1ccc(SSc2ccc(N)cc2)cc1	102% (inactive)
CC(=O)ON=C1C=CC(=C(C#N)c2ccccc2)C=C1	19.6% (inactive)
CCN(CC)CC(C)(C)C(=O)/C=C/c1ccc(Cl)c(Cl)c1	30% (inactive)
CCC(CCCN(CC)CCc1ccccc1)OC(=O)c1cc(OC)c(OC)c(OC)c1 (stereo not given)	65.3% (inactive)
O=C(Nc1ccccc1)c1cc(Cl)ccc1O	64% (inactive)
N#CSCc1ccc(CSC#N)c(Cl)c1	32.2% (inactive)
O=[N+]([O-])c1ccc2c(N=Nc3ccc4ccccc4c3O)c(O)cc(S(=O)(=O)O)c2c1	105% (inactive)
O=C(/C=C\c1cc(Br)ccc1O)/C=C/c1cc(Br)ccc1O	-8.46% (active)
O=C(/C=C\c1ccccc1)N1c2ccccc2CC1c1c[nH]c2ccccc12 (stereo not given)	62.4% (inactive)
Nc1nc(N)c2c(ccc3c2ccn3Cc2cccc([N+](=O)[O-])c2)n1	-89.8% (active)
COC(=O)c1nc(=S)[nH]c(C(=O)OC)c1C(=O)c1ccccn1	57.2% (inactive)
CCOC(=O)/C(=C\c1ccc(-c2ccccc2)cc1)C(C)=O	88% (inactive)
COC(=O)Nc1nc2ccc(C(=O)c3ccccc3)cc2[nH]1	8.68% (active) and 89.4% (inactive) and 23.9% (inactive)
CN(C)CCOc1ccc2c(c1)C(=O)/C(=C\c1ncc([N+](=O)[O-])n1C)C2	-86.6% (active)
Cn1c2c(c3ccccc31)CCN1C[C@@H]3CCCC[C@H]3C[C@@H]21	-21.7% (active)
CN=C(N)N/N=C(\C)c1ccc2c(c1)Cc1cc(/C(C)=N/NC(N)=NC)ccc1-2	-46.5% (active)

same assay, conditions: 100 µM

Structure (SMILES)	growth
COc1ccc(-c2cscc2N)cc1	51.9% (inactive)
O=C(O)c1c(Cl)c(Cl)c(Cl)c(Cl)c1-c1c2cc(I)c(=O)c(I)c-2oc2c(I)c(O)c(I)cc12	26% (inactive)
O=C(Nc1cccc(Br)c1)Oc1cccc2cccnc12	41.6% (inactive)
